{"source": "the supplement of paper PMC7057948", "about": "“A genome-wide approach for identification and characterisation of metabolite-inducible systems” (Nature Communications, 2020)"}
{"test_system": "HpdA/P_H16_RS24175 L-tyrosine biosensor (pEH158)", "experiment": "relative induction of RFP reporter vs primary effector; higher = stronger activation", "details": "inducer concentration 5 mM; 6 h; Cupriavidus necator H16; minimal medium + 0.4% gluconate", "method": "(§1)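 Orthogonality screen of 21 primary inducers against 21 transcription factor/inducible promoter–mRFP biosensors in C. necator H16 in minimal medium, robotic 96-well format, 5 mM inducer, 30 °C. OD-normalised RFP fluorescence was read 6 h later and expressed as relative induction (%) = 100 × (FL compound − FL uninduced)/(FL primary inducer − FL uninduced); mean of n=4. Cognate pairs (100% by definition) omitted.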", "units": {"relative induction of RFP reporter": "%"}}
{"smiles": "C=C(CC(=O)O)C(=O)O", "note": "[itaconate]", "relative induction of RFP reporter": -0.159}
{"smiles": "O=C(O)CCO", "note": "[3-hydroxypropanoate]", "relative induction of RFP reporter": -0.172}
{"smiles": "O=C(O)C(O)C(O)C(=O)O", "note": "(centres undefined) [tartrate]", "relative induction of RFP reporter": -0.0207}
{"smiles": "CC(=O)C(C)O", "note": "(centres undefined) [acetoin]", "relative induction of RFP reporter": -0.195}
{"smiles": "O=C(O)C1CCCCC1", "note": "[cyclohexane-1-carboxylate]", "relative induction of RFP reporter": -0.0345}
{"smiles": "OC1OC[C@H](O)[C@H](O)[C@H]1O", "note": "(mixture of isomers) [L-arabinose]", "relative induction of RFP reporter": 0.0304}
{"smiles": "O=C(O)C(=O)c1ccccc1", "note": "[phenylglyoxylate]", "relative induction of RFP reporter": -0.159}
{"smiles": "O=C(O)c1ccc(O)c(O)c1", "note": "[3,4-dihydroxybenzoate]", "relative induction of RFP reporter": -0.149}
{"smiles": "C=CC(=O)O", "note": "[acrylate]", "relative induction of RFP reporter": -0.146}
{"smiles": "O=C(O)c1ccccc1", "note": "[benzoate]", "relative induction of RFP reporter": -0.127}
{"smiles": "NCCC(=O)O", "note": "[β-alanine]", "relative induction of RFP reporter": -0.165}
{"smiles": "O=C(O)CS(=O)(=O)O", "note": "[sulfonatoacetate]", "relative induction of RFP reporter": -0.143}
{"smiles": "O=CO", "note": "[formate]", "relative induction of RFP reporter": -0.107}
{"smiles": "Nc1ccccc1C(=O)C[C@H](N)C(=O)O", "note": "[L-kynurenine]", "relative induction of RFP reporter": 0.183}
{"smiles": "O=C(O)c1ccccc1O", "note": "[salicylate]", "relative induction of RFP reporter": -0.0712}
{"smiles": "O=c1[nH]c(=O)c2nc[nH]c2[nH]1", "note": "[xanthine]", "relative induction of RFP reporter": -0.0594}
{"smiles": "N[C@@H](Cc1ccccc1)C(=O)O", "note": "[L-phenylalanine]", "relative induction of RFP reporter": 57.7}
{"test_system": "NahR/P_H16_RS08125 salicylate biosensor (pEH042)", "experiment": "relative induction of RFP reporter vs primary effector; higher = stronger activation", "details": "inducer concentration 5 mM; 6 h; Cupriavidus necator H16; minimal medium + 0.4% gluconate", "method": "as §1", "units": {"relative induction of RFP reporter": "%"}}
{"smiles": "C=C(CC(=O)O)C(=O)O", "note": "[itaconate]", "relative induction of RFP reporter": 0.0104}
{"smiles": "O=C(O)CCO", "note": "[3-hydroxypropanoate]", "relative induction of RFP reporter": 0.0108}
{"smiles": "O=C(O)C(O)C(O)C(=O)O", "note": "(centres undefined) [tartrate]", "relative induction of RFP reporter": 0.0221}
{"smiles": "CC(=O)C(C)O", "note": "(centres undefined) [acetoin]", "relative induction of RFP reporter": 0.00159}
{"smiles": "O=C(O)C1CCCCC1", "note": "[cyclohexane-1-carboxylate]", "relative induction of RFP reporter": -0.0105}
{"smiles": "OC1OC[C@H](O)[C@H](O)[C@H]1O", "note": "(mixture of isomers) [L-arabinose]", "relative induction of RFP reporter": -0.0109}
{"smiles": "O=C(O)C(=O)c1ccccc1", "note": "[phenylglyoxylate]", "relative induction of RFP reporter": 0.00691}
{"smiles": "O=C(O)c1ccc(O)c(O)c1", "note": "[3,4-dihydroxybenzoate]", "relative induction of RFP reporter": 0.0143}
{"smiles": "C=CC(=O)O", "note": "[acrylate]", "relative induction of RFP reporter": 0.00921}
{"smiles": "O=C(O)c1ccccc1", "note": "[benzoate]", "relative induction of RFP reporter": 0.078}
{"smiles": "N[C@@H](Cc1ccc(O)cc1)C(=O)O", "note": "[L-tyrosine]", "relative induction of RFP reporter": 0.00647}
{"smiles": "NCCC(=O)O", "note": "[β-alanine]", "relative induction of RFP reporter": 0.0063}
{"smiles": "O=C(O)CS(=O)(=O)O", "note": "[sulfonatoacetate]", "relative induction of RFP reporter": -0.0115}
{"smiles": "O=CO", "note": "[formate]", "relative induction of RFP reporter": 0.0105}
{"smiles": "Nc1ccccc1C(=O)C[C@H](N)C(=O)O", "note": "[L-kynurenine]", "relative induction of RFP reporter": 0.00391}
{"smiles": "O=c1[nH]c(=O)c2nc[nH]c2[nH]1", "note": "[xanthine]", "relative induction of RFP reporter": 0.0144}
{"smiles": "N[C@@H](Cc1ccccc1)C(=O)O", "note": "[L-phenylalanine]", "relative induction of RFP reporter": 0.00484}
